38 compounds from the antibiotic and cytotoxicity screens of Wong et al. (2023) can be followed below.

Among all 39,000 compounds or so, about 3,300 (8.5%) were called active. For the sample, actives were picked, then their nearest neighbours and some compounds at random.

The subject of this assay is HepG2. Description: cytotoxicity call (relative viability < 0.9). The settings on record: 10 µM.
On to `COCC#Cc1cnc2c(c1)C(=O)N([C@@H](C)CO)C[C@H](C)[C@@H](CN(C)C(=O)Nc1ccccc1OC)O2`, for which the cytotoxicity call was “inactive”. The value for `C[C@@H]1CN([C@@H](C)CO)C(=O)c2cccc(NS(=O)(=O)c3ccc(Cl)cc3)c2O[C@@H]1CN(C)Cc1ccc(Oc2ccccc2)cc1` was “inactive”; that for `C[C@H](CO)N1C[C@H](C)[C@@H](CN(C)C(=O)Nc2ccc(F)cc2)Oc2c(NS(C)(=O)=O)cccc2C1=O` was “inactive”; that for `CCCNC(=O)N1C[C@H](C)[C@@H](OC)CN(C)C(=O)c2cc(NS(=O)(=O)CC(F)(F)F)ccc2OC[C@H]1C` was “inactive”. The value for `C[C@H]1CCCCO[C@H](CN(C)Cc2ccc(Cl)c(Cl)c2)[C@@H](C)CN([C@@H](C)CO)C(=O)c2cc(NC(=O)Nc3ccc4c(c3)OCO4)ccc2O1` was “active”; that for `NCc1ccc2c(c1)CCO2` was “inactive”.

Consider `COc1ccc(S(=O)(=O)Nc2ccc3c(c2)C(=O)N([C@@H](C)CO)C[C@H](C)[C@H](CN(C)S(=O)(=O)c2ccc(Cl)cc2)OCCCC[C@@H](C)O3)cc1`, for which the cytotoxicity call was “active”.

Regarding `C[C@@H]1CN([C@@H](C)CO)C(=O)c2cc(NS(=O)(=O)c3ccc(Cl)cc3)ccc2O[C@@H](C)CCCCO[C@H]1CN(C)C(=O)c1ccccc1`, the cytotoxicity call was “inactive”.

For the compound `O=C(C[C@@H]1CC[C@@H]2[C@H](COC[C@@H](O)CN2S(=O)(=O)c2cccc(Cl)c2)O1)NC1Cc2ccccc2C1`, the cytotoxicity call was “inactive”.

Turning to `C[C@H](CO)N1C[C@H](C)[C@H](CN(C)Cc2ccc(C(=O)Nc3ccccc3N)cc2)Oc2c(NC(=O)c3ccc(-c4nccs4)cc3)cccc2C1=O`, the cytotoxicity call is “inactive”. As for `Cc1ccc(N(c2ccc(C)cc2)c2cccnc2)cc1`, the cytotoxicity call is “inactive”. The value for `C[C@@H]1CN([C@@H](C)CO)C(=O)c2cc(NC(=O)Cc3ccccc3)ccc2O[C@@H](C)CCCCO[C@H]1CN(C)CC1CCCCC1` was “active”; that for `COc1ccc(C#Cc2ccc3c(c2)[C@]2(C(=O)N3)[C@H](C(N)=O)[C@H]3C(=O)O[C@H](c4ccccc4)[C@H](c4ccccc4)N3[C@@H]2c2ccccc2OCCO)cc1` was “active”; that for `C[C@@H]1CN([C@@H](C)CO)C(=O)Cc2cc(NS(=O)(=O)c3ccc(Cl)cc3)ccc2O[C@H]1CN(C)Cc1ccc(Cl)c(Cl)c1` was “inactive”. For the compound `C[C@@H]1CN([C@@H](C)CO)C(=O)Cc2cc(NC(=O)Nc3cccc4ccccc34)ccc2O[C@@H]1CN(C)Cc1ccc(Oc2ccccc2)cc1`, the cytotoxicity call was “inactive”. With `C[C@@H]1CN([C@H](C)CO)C(=O)c2cc(NS(=O)(=O)c3ccc(Cl)cc3)ccc2O[C@H]1CN(C)Cc1ccc(C(F)(F)F)cc1` the entry was “inactive”; with `Cc1cc(F)ccc1S(=O)(=O)N1[C@@H]2CC[C@@H](C2)[C@H]1c1nc2cccc(OCc3ccc(F)cc3)c2[nH]1`, “inactive”. With `CO[C@@H]1CN(C)C(=O)c2cc(NC(=O)NC(C)C)ccc2OC[C@@H](C)N(Cc2ccc(-c3ccccn3)cc2)C[C@H]1C`, the cytotoxicity call is “inactive”. Regarding `C[C@@H]1CN([C@@H](C)CO)C(=O)Cc2cc(NC(=O)Nc3ccc(F)cc3)ccc2O[C@@H]1CN(C)C(=O)Nc1ccc(C(F)(F)F)cc1`, the cytotoxicity call was “inactive”.

For `C[C@@H]1CCCCO[C@H](CN(C)Cc2ccc(Cl)c(Cl)c2)[C@@H](C)CN([C@H](C)CO)C(=O)c2cc(NC(=O)CCC(F)(F)F)ccc2O1`, the cytotoxicity call is “inactive”. On to `N=C(C[n+]1ccccc1)NO`, for which the cytotoxicity call is “active”. Take `COc1ccccc1-c1cnc2c(c1)C(=O)N([C@@H](C)CO)C[C@@H](C)[C@@H](CN(C)C(=O)c1ccncc1)O2`: the cytotoxicity call was “inactive”. With `C[C@@H]1CN([C@@H](C)CO)C(=O)Cc2cc(NC(=O)Nc3ccc4c(c3)OCO4)ccc2O[C@@H]1CN(C)Cc1ccc(Cl)c(Cl)c1` the entry was “inactive”; with `O=C(Cc1ccccn1)NCC[C@@H]1CC[C@H](NC(=O)CN2CCOCC2)[C@@H](CO)O1`, “inactive”. The value for `COCCOC(=O)N1C(=O)[C@@]2(c3cc(C#CC4=CCCCC4)ccc31)[C@H](C(=O)N1CCCCCCC1)[C@H]1C(=O)O[C@H](c3ccccc3)[C@H](c3ccccc3)N1[C@@H]2c1ccc(OCCO)cc1` was “inactive”. The value for `COc1ccc(CN(C)C[C@H]2OCCCC[C@@H](C)Oc3ccc(NS(=O)(=O)c4ccc(Cl)cc4)cc3C(=O)N([C@@H](C)CO)C[C@@H]2C)cc1` was “inactive”. For `C[C@@H]1CN([C@H](C)CO)C(=O)CCCn2nncc2CO[C@H]1CN(C)C(=O)Nc1ccccc1C(F)(F)F`, the cytotoxicity call was “active”. With `C[C@H]1CN([C@@H](C)CO)S(=O)(=O)c2ccc(C#CCN(C)C)cc2O[C@H]1CN(C)S(C)(=O)=O` the entry was “inactive”; with `O=C(Nc1nn[nH]n1)C1CCCCC1`, “inactive”. With `COc1ccc(S(=O)(=O)Nc2ccc3c(c2)CC(=O)N([C@H](C)CO)C[C@H](C)[C@H](CN(C)Cc2ccc(-c4ccccc4)cc2)O3)cc1`, the cytotoxicity call is “active”. The value for `C[C@@H]1CN([C@H](C)CO)C(=O)Cc2cc(NC(=O)Cc3ccccc3)ccc2O[C@H]1CN(C)Cc1ccc(-c2ccccc2)cc1` was “inactive”; that for `Cc1ccc(S(=O)(=O)c2c[nH]c(=O)[nH]2)cc1` was “inactive”; that for `CC(C)NC(=O)N(C)C[C@H]1Oc2ccc(NC(=O)c3ccncc3)cc2CC(=O)N([C@@H](C)CO)C[C@H]1C` was “inactive”. For the compound `C[C@H]1CN([C@@H](C)CO)C(=O)c2cc(NS(=O)(=O)c3cn(C)cn3)ccc2O[C@H]1CN(C)Cc1ccccc1`, the cytotoxicity call is “inactive”. The value for `O=C([O-])C=CC(=O)[O-].[Fe+2]` was “inactive”.

On to `Cc1cc(-c2ccc(NN=C3C=Cc4c(S(=O)(=O)O)cc(S(=O)(=O)O)c(N)c4C3=O)c(C)c2)ccc1NN=C1C=Cc2c(S(=O)(=O)O)cc(S(=O)(=O)O)c(N)c2C1=O`, for which the cytotoxicity call was “active”. The value for `C[C@@H]1CN([C@@H](C)CO)C(=O)c2cccc(NC(=O)Nc3cccc4ccccc34)c2O[C@H]1CN(C)C(=O)Nc1ccccc1` was “active”; that for `COC(=O)[C@@H](N)Cc1ccc(O)c(O)c1` was “inactive”.
